In PubChem BioAssay (NCI):
About 79,000 compounds went through this panel and 15% of them were active in at least one assay; those are over-represented in the sample as a whole. Calls of active or inactive are those of the source. Cut-off read from the data, not from the text of the source: active = growth inhibition above about 70%; inactive = the rest.

Experiments:
[1] = NCI Yeast Anticancer Drug Screen. Data for the rad50 strain (AID 155);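 note: 0% = growth of vehicle-only cultures of the same strain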; details: S. cerevisiae rad50 strain growth inhibition, hits give high values
In short: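 Compounds were tested on a yeast strain with an engineered DNA damage repair alteration; the reported value is growth inhibition normalised to vehicle treatment.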

[2] = NCI Yeast Anticancer Drug Screen. Data for the mec2-1 strain (AID 157); details: S. cerevisiae mec2-1 strain, hits give high values
In short: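 Vehicle-treated cultures served as reference for growth inhibition of compound-exposed mec2-1 yeast.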

[3] = NCI Yeast Anticancer Drug Screen. Data for the sgs1 mgt1 strain (AID 161);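 note: 0% = growth of cultures given vehicle only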; details: S. cerevisiae sgs1 mgt1 strain, hits give high values
In short: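 Genetically altered yeast, compound exposure, growth inhibition relative to vehicle.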

[4] = NCI Yeast Anticancer Drug Screen. Data for the cln2 rad14 strain (AID 165);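 note: 0% = growth equal to vehicle treated cultures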; details: S. cerevisiae cln2 rad14 strain, hits give high values
In short: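 Each compound was tested on cln2 rad14 yeast. Inhibition of growth was calculated against vehicle-exposed controls.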

[5] = NCI Yeast Anticancer Drug Screen. Data for the bub3 strain (AID 167); details: S. cerevisiae bub3 mutant strain, hits give high values
In short: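 Growth of a checkpoint-deficient yeast mutant is measured after compound exposure. Values represent inhibition relative to vehicle.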

[6] = NCI Yeast Anticancer Drug Screen. Data for the mlh1 rad18 strain (AID 175); details: S. cerevisiae mlh1 rad18 strain growth inhibition, hits give high values
In short: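 Vehicle-treated cultures served as the reference for growth inhibition in a yeast strain carrying DNA damage repair alterations exposed to each compound.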

[7] = at 5.0 µM (retest, dose inferred, filed as 0.5)
[8] = at 50.0 µM (retest, dose inferred, filed as 5.0)

Measured: growth inhibition

CCC(c1ccc(O)c(C2CCCCC2)c1)C(CC)c1ccc(OC(=O)c2ccccc2)c(C2CCCCC2)c1 (stereo not given)
inactive: [1]; [7] 0% | [1]; [8] -2% | [1]; at 50.0 µM -16.8% | [2]; [7] -21% | [2]; [8] 10% | [2]; at 50.0 µM -10.8% | [3]; [7] -11% | [3]; [8] 11% | [3]; at 50.0 µM -17.1% | [4]; [7] -4% | [4]; [8] -8% | [4]; at 50.0 µM 26.8% | [5]; [7] 0% | [5]; [8] -6% | [5]; at 50.0 µM 1.15% | [6]; [7] -14% | [6]; [8] -9% | [6]; at 50.0 µM -8.9%

Oc1ccccc1/C=N/NC(=S)NC12CC3CC(CC(C3)C1)C2
inactive: [1]; [7] 7% | [1]; [8] 19% | [2]; [7] 14% | [2]; [8] 11% | [2]; at 50.0 µM 29.6% | [3]; [7] 27% | [3]; [8] 19% | [3]; at 50.0 µM 64.4% | [4]; [7] -38% | [4]; [8] 20% | [4]; at 50.0 µM 31.1% | [5]; [7] 21% | [5]; [8] 21% | [5]; at 50.0 µM 42.8% | [6]; [7] 10% | [6]; [8] 41%
active: [1]; at 50.0 µM 81.3% | [6]; at 50.0 µM 85.9%

CC#CS(=O)(=O)c1ccccc1
active: [1]; at 50.0 µM 74.7% | [2]; at 50.0 µM 85.5% | [3]; [8] 81% | [3]; at 50.0 µM 80.7% | [6]; [8] 87%
inactive: [1]; [7] 1% | [1]; [8] 40% | [2]; [7] -1% | [2]; [8] 52% | [3]; [7] 10% | [4]; [7] 3% | [4]; [8] 23% | [4]; at 50.0 µM 13.9% | [5]; [7] 0% | [5]; [8] 19% | [5]; at 50.0 µM 6.35% | [6]; [7] 36% | [6]; at 50.0 µM 66.6%

Cc1cc(N(CCOS(C)(=O)=O)CCOS(C)(=O)=O)ccc1C=Nc1ccc(-c2csc(-c3ccc(Cl)cc3)n2)cc1
active: [1]; [8] 93% | [1]; at 50.0 µM 93.9% | [2]; [8] 96% | [2]; at 50.0 µM 97% | [3]; [8] 93% | [3]; at 50.0 µM 96.4% | [4]; [8] 93% | [4]; at 50.0 µM 87.7% | [5]; [8] 88% | [5]; at 50.0 µM 90.3% | [6]; [8] 95% | [6]; at 50.0 µM 94.9%
inactive: [1]; [7] 22% | [2]; [7] 17% | [3]; [7] 18% | [4]; [7] 4% | [5]; [7] -2% | [6]; [7] 57%

CCC(=O)N1c2ccccc2CC1c1c[nH]c2ccccc12 (stereo not given)
inactive: [1]; [7] -4% | [2]; [7] -10% | [2]; at 50.0 µM 30.8% | [3]; [7] -3% | [4]; [7] -56% | [5]; [7] -10% | [5]; at 50.0 µM 8.15% | [6]; [7] 1%
active: [1]; [8] 98% | [1]; at 50.0 µM 95.2% | [2]; [8] 98% | [3]; [8] 98% | [3]; at 50.0 µM 77.4% | [4]; [8] 99% | [4]; at 50.0 µM 74.5% | [5]; [8] 78% | [6]; [8] 98% | [6]; at 50.0 µM 93.3%

O=C(Cl)c1cc(-c2ccc(Cl)cc2)nc2c(Cl)cccc12
active: [1]; [8] 98% | [1]; at 50.0 µM 72.5% | [2]; [8] 99% | [3]; [8] 99% | [3]; at 50.0 µM 84.8% | [4]; [8] 99% | [5]; [8] 99% | [5]; at 50.0 µM 74.2% | [6]; [8] 99% | [6]; at 50.0 µM 87.2%
inactive: [1]; [7] 6% | [2]; [7] 11% | [2]; at 50.0 µM 61.2% | [3]; [7] 5% | [4]; [7] 3% | [4]; at 50.0 µM 42.4% | [5]; [7] 4% | [6]; [7] 9%

O=C(Nc1c(Cl)cccc1Cl)Oc1cccc2cccnc12
inactive: [1]; [7] 58% | [2]; [7] 35% | [3]; [7] 60% | [4]; [7] 20% | [5]; [7] 42% | [6]; [7] 57%
active: [1]; [8] 97% | [1]; at 50.0 µM 88.5% | [2]; [8] 98% | [2]; at 50.0 µM 90.6% | [3]; [8] 99% | [3]; at 50.0 µM 90.6% | [4]; [8] 98% | [4]; at 50.0 µM 88% | [5]; [8] 96% | [5]; at 50.0 µM 89.4% | [6]; [8] 97% | [6]; at 50.0 µM 88.3%

CCCOc1ccc(-c2nc(-c3ccc(N=Cc4ccc(N(CCOS(C)(=O)=O)CCOS(C)(=O)=O)cc4C)cc3)cs2)cc1
inactive: [1]; [7] 13% | [2]; [7] 7% | [3]; [7] 8% | [3]; at 50.0 µM 46.5% | [4]; [7] 7% | [4]; [8] 53% | [4]; at 50.0 µM 24.6% | [5]; [7] -3% | [5]; [8] 2% | [5]; at 50.0 µM 37% | [6]; [7] 50%
active: [1]; [8] 82% | [1]; at 50.0 µM 84.7% | [2]; [8] 83% | [2]; at 50.0 µM 76.8% | [3]; [8] 89% | [6]; [8] 95% | [6]; at 50.0 µM 92.4%

CCN(CC)CC(O)CNc1ccc(C)c2sc3ccccc3c(=O)c12 (stereo not given)
inactive: [1]; [7] 12% | [2]; [7] 7% | [3]; [7] 28% | [4]; [7] 12% | [5]; [7] 10% | [6]; [7] 14%
active: [1]; [8] 99% | [1]; at 50.0 µM 99.8% | [2]; [8] 99% | [2]; at 50.0 µM 99.8% | [3]; [8] 100% | [3]; at 50.0 µM 95.2% | [4]; [8] 99% | [4]; at 50.0 µM 99.5% | [5]; [8] 99% | [5]; at 50.0 µM 99.5% | [6]; [8] 99% | [6]; at 50.0 µM 99.8%

O=C(O)/C(=C/c1c(O)ccc2ccccc12)c1csc(-c2nc(/C(=C\c3c(O)ccc4ccccc34)C(=O)O)cs2)n1
inactive: [2]; [7] 48% | [2]; [8] 48% | [4]; [7] 46% | [4]; [8] 46% | [5]; [7] 49% | [5]; [8] 49% | [6]; [7] 68% | [6]; [8] 68%
active: [1]; [7] 74% | [1]; [8] 74% | [1]; at 50.0 µM 89.6% | [2]; at 50.0 µM 92% | [3]; [7] 74% | [3]; [8] 74% | [3]; at 50.0 µM 92% | [4]; at 50.0 µM 90% | [5]; at 50.0 µM 90.2% | [6]; at 50.0 µM 88%
